# Source: the supplement of paper PMC4466236
# The full ranking holds about 33,000 sequences; the median of “E-score (dimensionless, -0.5 to 0.5)” is about -0.058, and the highest 2% start at about 0.35. What follows is part of a selection rich in the highest values, with near analogues and random picks from the rest.
# System: MvaT
# Experiment: PBM 8-mer E-score (mean of HK and ME arrays) (E-score (dimensionless, -0.5 to 0.5)); higher = stronger relative binding preference
# Method: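 Protein binding microarray: GST-tagged full-length MvaT (P. aeruginosa PAO1) bound to two universal double-stranded 60-mer arrays (ME and HK), each with a constant 25-mer primer and a variable 35-mer region covering all 8-mers. The 8-mer E-score (rank-based, range -0.5 to 0.5, >0.45 = specific binding) is the mean of the two arrays.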
row,Sequence,PBM 8-mer E-score
1,GAACGGGA,-0.0641
2,CCGCGGCG,-0.0831
3,AGCCAACA,0.0763
4,ATATTTAC,0.36
5,GGGACGGA,-0.273
6,ATGTTAAC,0.363
7,TAAACAGA,0.188
8,AGATAAAA,0.178
9,GACGTTGC,-0.0956
10,ATTGCACG,0.182
11,ATATAGTA,0.399
12,ATAATAGA,0.364
13,CGTTGACC,-0.113
14,GGTATATA,0.355
15,AGTGTTTC,0.161
16,ACACATTA,0.355
17,AAATACTT,0.246
18,CTTAAACA,0.156
19,CATACTAA,0.198
20,AATATTCT,0.36
21,CGAGTATA,0.195
22,CCGGTAAA,0.0751
23,GTAATACA,0.295
24,ATAAGTCA,0.17
25,TAAGTATA,0.282

row,Sequence,PBM 8-mer E-score
1,AACCCAGT,-0.0508
2,CAAGAAAA,-0.021
3,AATAAGAA,0.318
4,AACAAGTA,0.343
5,AGCCACCA,-0.0502
6,ATCTATTG,0.082
7,ATTATACG,0.274
8,CGGTGGCA,-0.169
9,TCAGCCCA,-0.133
10,CATAATTA,0.421
11,GCAGCTAA,0.0363
12,AAATGTAG,0.0975
13,TATTTTAA,0.41
14,AACCATCA,-0.0905
15,CCTTTAAA,0.211
16,GGTTATAA,0.344
17,AACATTAG,0.234
18,AGCTAAGA,-0.0322
19,ATTCCTCA,0.129
20,CCCCGTGA,-0.306
21,TGGTTGAA,-0.0872
22,AAAACTGA,0.0579
23,AATTACAG,0.268
24,AAAATACC,0.265
25,CGGTAGCC,-0.317

row,Sequence,PBM 8-mer E-score
1,AGATAATA,0.366
2,GTTGTACA,0.115
3,AGTCCGAG,-0.29
4,AGCCGCCT,-0.243
5,ATTGTTAG,0.235
6,ATTATATC,0.444
7,CACATACA,0.242
8,GAACAATA,0.267
9,CAGTTCAC,-0.0234
10,TGTTATAA,0.437
11,CTATATGA,0.124
12,ATTAATAG,0.426
13,ATTTATCG,0.291
14,CGTGGATA,0.112
15,GAATTTCA,0.108
16,GATATGAA,0.156
17,GTTATACA,0.281
18,GCGGAGGA,-0.291
19,GATTTGTA,0.205
20,AACTATGT,0.258
21,AAAAGTTT,0.352
22,ACATATCG,0.243
23,TAACAATA,0.394
24,TCAAATAA,0.28
25,GAGCAAAC,-0.0867

row,Sequence,PBM 8-mer E-score
1,TATACTAA,0.391
2,AAGTTATA,0.442
3,CATAAACA,0.221
4,AAGTAATT,0.392
5,GGATATTA,0.332
6,AAGATATA,0.419
7,CACTCCTG,-0.121
8,ATGATAAT,0.292
9,CCTGGCAG,-0.209
10,ACATAAAA,0.23
11,GACCTTGA,-0.138
12,AATACAAC,0.316
13,AATCGTGG,-0.0233
14,AATTAGTC,0.282
15,ATGTTCTA,0.0957
16,CATATGTA,0.252
17,CCATCAAC,-0.145
18,AATTAACG,0.28
19,AACGAGAG,-0.094
20,CTACATTA,0.241
21,AACTAGTG,0.19
22,CCATATTA,0.353
23,ATAGTGTG,0.179
24,GTAATTCA,0.191
25,TCTTTAAA,0.227

row,Sequence,PBM 8-mer E-score
1,CTATACAG,0.00215
2,CCGGGACC,-0.311
3,ATACATAC,0.319
4,ACGTAAAC,-0.0262
5,ATTAATCA,0.405
6,AGACTAAC,0.00982
7,ACAGGACT,-0.164
8,CCTAATTC,0.0847
9,GAGCTGGC,-0.277
10,AATGGGGT,0.0941
11,GGAATATA,0.329
12,ACAGGGCT,-0.196
13,TTCATAAA,0.238
14,CCTCAAAC,-0.125
15,AGGCCTAC,-0.133
16,AAATAGGA,-0.0215
17,ATACCAAG,-0.0486
18,GATAAGGA,-0.0851
19,ATGTTATG,0.152
20,GTAAATCA,0.189
21,TACAAATA,0.355
22,ATACAATC,0.18
23,CAGTAGCC,-0.125
24,GAGGCACC,-0.229
25,CAAGTTAG,0.194

row,Sequence,PBM 8-mer E-score
1,ATGTTAAG,0.178
2,CAACAATA,0.289
3,CAAGCCTG,-0.209
4,AGATTATA,0.39
5,GGCTTTGA,-0.0706
6,AGCTGCAC,-0.122
7,AATAATCC,0.26
8,AATTATTC,0.352
9,CTGGAACA,0.00992
10,AAAGGTCA,-0.0376
11,CATATTCG,0.173
12,GTTGCAAC,0.157
13,CTATAATC,0.295
14,GAGGCCCA,-0.232
15,ATAACTTG,0.38
16,TATAACGA,0.374
17,CTTATAAA,0.377
18,CGATATTA,0.331
19,AATACAAG,0.208
20,CTAATTTA,0.389
21,CAATACTC,0.106
22,AACCACTG,-0.0219
23,CTGCAGTA,0.129
24,CAATAACC,0.223
25,AACTTACA,0.33

row,Sequence,PBM 8-mer E-score
1,CCTACTTA,0.251
2,ATGTGTTA,0.258
3,TCAATTAA,0.237
4,TAATATCA,0.421
5,GTAATAAA,0.333
6,AAAAACAC,0.087
7,ATTATCAA,0.321
8,ACATATTC,0.281
9,TACCAAGA,-0.0377
10,ATCTATTA,0.301
11,GAAACTTA,0.235
12,GGGGCCAA,-0.225
13,AACCTCCA,-0.115
14,AGAAATAG,0.216
15,AGTATATA,0.446
16,CTATTAAG,0.17
17,CACGCCAG,-0.233
18,AAAATAAT,0.422
19,ATTGGTGG,0.00541
20,GGGCCGAC,-0.267
21,GTTAATAA,0.377
22,AATAACAT,0.32
23,ACTACTGG,0.0326
24,CGCAAGAG,0.0446
25,GATTTGAA,0.2

row,Sequence,PBM 8-mer E-score
1,AAAGTATA,0.41
2,TCGTGACA,-0.206
3,GTTTCGCA,-0.0431
4,GATAACAA,0.263
5,CTTATACA,0.229
6,GCGTGTAC,-0.107
7,TAATACTA,0.37
8,ACATCTTC,0.185
9,ACCTGGGG,-0.366
10,AATAAATT,0.436
11,CCTACCAG,-0.279
12,AAAAATTA,0.275
13,AGATCTCC,-0.204
14,AAAAATTG,0.117
15,AGTCCCGC,-0.186
16,GTAATTAC,0.393
17,AAGTCTCT,0.0309
18,CACACCTA,0.0249
19,ATAATTAT,0.467
20,AGTGTGAA,0.204
21,TTGAGAAA,0.135
22,ATTATAGC,0.282
23,AAATCAGC,0.0494
24,GAAGGAGA,-0.255
25,CATATTTA,0.371

row,Sequence,PBM 8-mer E-score
1,ATGCAGAA,0.0633
2,CCGCAAGA,-0.078
3,GCTGCCCA,-0.142
4,ACTATAGA,0.127
5,TGTGCCAA,-0.0753
6,CATATTAC,0.294
7,ACCTGCAC,-0.11
8,GGCTCACC,-0.247
9,ATCTTATA,0.238
10,GGATTAAC,0.111
11,AAATAAGT,0.38
12,CAATATGA,0.244
13,GTATAGAA,0.0668
14,ATCCATGC,-0.188
15,ACGTATAC,0.136
16,GGTATAGA,0.08
17,ACAACAAG,0.138
18,GACCCTAC,-0.272
19,TGCAGGCA,-0.0892
20,ATGTTAAA,0.329
21,CTATAAGA,0.188
22,CAAAGATG,0.0517
23,CCTGCACG,-0.224
24,CTTGCCCA,-0.191
25,ATATAAGG,0.31

row,Sequence,PBM 8-mer E-score
1,ACACTTGC,-0.00708
2,CCTCGTGA,-0.253
3,CCTATAAA,0.211
4,CGCCTAAG,-0.113
5,GAATATAA,0.38
6,ATAATAAG,0.43
7,TACGATCA,0.0229
8,ACCCTTCC,-0.184
9,AGAAATAT,0.356
10,AATACATA,0.324
11,ACGACCTC,-0.143
12,GCAATATA,0.414
13,GTACATGA,0.066
14,ATTATAAT,0.468
15,GGGTCCAC,-0.22
16,ATCACTCG,0.0455
17,ACTATTAC,0.32
18,ACCAGGAG,-0.239
19,GGATACGA,0.0766
20,ATATAGTG,0.329
21,ATAATATG,0.435
22,AGTAATAA,0.327
23,AAAATACG,0.184
24,AATAATAC,0.419
25,CATATAGA,0.187

row,Sequence,PBM 8-mer E-score
1,AAGTTCCA,0.2
2,CCCGTACA,-0.0141
3,CCTTTATA,0.193
4,AGATACGG,-0.112
5,CAAGTTAA,0.332
6,AACCTGCT,-0.0689
7,ACACTAAT,0.345
8,TCTCATAA,0.0817
9,GCGGGGAA,-0.103
10,CTGTATTA,0.36
11,GGTCTGTA,-0.219
12,CAAAAATC,0.0508
13,ATTATCAG,0.354
14,CCATTATA,0.302
15,ATATACAA,0.406
16,ACTTATAT,0.424
17,GCAACGCA,-0.168
18,AGACTAGA,0.16
19,CTGGCAAC,0.0118
20,ATTATTAG,0.411
21,AAATAAAT,0.428
22,GGTAATAA,0.335
23,TTAAACAA,0.321
24,ATACAAAT,0.35
25,GACTTCAA,0.0947

row,Sequence,PBM 8-mer E-score
1,GTGTAACA,0.206
2,AATTATGG,0.285
3,AAACTTTG,0.317
4,ACTATTTG,0.258
5,CGGTTATC,0.0552
6,CATCCAAA,0.0181
7,AAATTATC,0.318
8,CTTGAACA,-0.0207
9,CTTCGAGC,-0.301
10,CCAGGCAC,-0.347
11,GCTAGGAA,-0.167
12,AACAAATA,0.369
13,CGATTTAA,0.238
14,ATAAATAA,0.442
15,GCTATTAC,0.121
16,AAATATTG,0.306
17,AAAATTAT,0.355
18,AAAACAAC,0.282
19,TCCGTCAA,-0.111
20,CACATATA,0.405
21,AAGATAAG,0.148
22,ACTATACT,0.228
23,AGAATATG,0.277
24,CATGTCAG,-0.042
25,GTTGGGGA,-0.0857

row,Sequence,PBM 8-mer E-score
1,AGTTAAAA,0.37
2,GCTCGAGA,-0.152
3,AAATATAA,0.442
4,ACAATAAA,0.356
5,AAGTTAAG,0.243
6,ATATTGTC,0.346
7,CTATTTGC,0.148
8,ACACAACG,-0.0104
9,ACGTAATA,0.29
10,AAGCACAG,-0.107
11,CATAAATA,0.358
12,AATGACCG,-0.00123
13,AGGAAGAG,-0.188
14,AGATTAAG,0.175
15,CTGCGCAA,-0.0818
16,AGATAATG,0.295
17,AAATTAGT,0.281
18,AGTATATG,0.351
19,AGGGACCC,-0.282
20,AGTTTATA,0.424
21,GTTAAGTA,0.203
22,GCAGGACC,-0.179
23,GATAAAAA,0.273
24,GTACTATA,0.329
25,AAGTTTTA,0.318

row,Sequence,PBM 8-mer E-score
1,GCATATTA,0.278
2,AAGTTACG,0.231
3,ATTATAAG,0.432
4,AGTAATAT,0.418
5,GTATAATA,0.416
6,AATACAAA,0.357
7,AGTGCTAC,-0.0841
8,AAATATGT,0.348
9,CTTGTCGC,-0.147
10,CCTATTAA,0.249
11,CCAATACA,0.142
12,CCAATCGG,-0.128
13,ACATAACT,0.268
14,ACTATATA,0.452
15,AACAATTC,0.27
16,AGTTAAAG,0.209
17,ATAAATCC,0.25
18,AAGACATG,0.0346
19,ATGTTGGG,0.105
20,AATAAAAT,0.388
21,CTATTTAC,0.318
22,AGTAATTG,0.293
23,CTAATTGA,0.11
